Test results published in PubChem BioAssay AID488890 (Southern Research Specialized Biocontainment Screening …, 2010).
In all, about 320,000 compounds went through this assay and about 1,300 (0.41%) were called active. Roughly 3% stayed inconclusive and do not appear here. No rule for the calls is given here. Not all results are given here. Entries with a potency or affinity are not part of this list.

test: growth inhibition of non-replicating M. tuberculosis (AID 488890); conditions: Mycobacterium tuberculosis non-replicating, at 25 µM, stronger effect = higher value;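 also: plate controls were DMSO cells for no effect and high antibiotic wells for full effect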

SMILES	inhibition [%]
O=C1CCCN1CC(O)CS(=O)(=O)Cc1ccccc1 (centres undefined)	-12.3
COc1ccc(C2C(C(C)=O)=C(C)Nc3ncnn32)c(OC)c1OC (centres undefined)	-4.13
Cc1cccn2c(NC(=O)c3cccs3)c(-c3ccccc3)nc12	-0.63
c1ccc(-c2nnc(-c3ccccn3)c(-c3ccccn3)n2)nc1	10.5
Cc1nnc(-c2ccccc2)nc1N(C)C	21.8
COc1cc(CNc2ccc3[nH]c(=O)[nH]c3c2)ccc1OCc1ccc(Cl)cc1	32.9
CC(=O)c1ccc(OC(=O)c2ccc(Br)o2)cc1	79.1
CCc1ccc(C(=O)COC(=O)CNC(=O)c2ccc(Br)o2)cc1	43.3
Cc1ccc(CC(=O)N2CCN(C)CC2)cc1	-6.84
CNc1c([N+](=O)[O-])cnn1-c1ccccc1Cl	10.6
Cc1ccccc1-c1cnn(-c2cccc([N+](=O)[O-])c2)c1N	14.7
O=C(CSc1n[nH]c(=O)n1-c1cccnc1)Nc1ccccc1Cl	-0.8
O=C(Nc1ccccc1N1CCOCC1)C1=NN(c2c(F)c(F)cc(F)c2F)C(=O)CC1	-3.73
O=C(Nc1nccs1)c1ccc(Cl)c([N+](=O)[O-])c1	-5.17
N#Cc1ccsc1NC(=O)c1cccc([N+](=O)[O-])c1	2.42
COC(=O)c1ccccc1S(=O)(=O)N1CCC(C(=O)NCC2CCCO2)CC1 (centres undefined)	-9.14
CN(C(=O)COC(=O)c1ccc(Cl)cc1N)C1CCCCC1	24.6
CN(C(=O)COC(=O)c1cc(NS(=O)(=O)c2cc([N+](=O)[O-])ccc2Cl)ccc1O)C1CCCCC1	35.1
CCN(CC)c1ccc(-c2nnc(SCC(=O)Nc3ccccc3C#N)n2-c2ccccc2)cc1	41
CC1(C)CC(=O)C2=C(C1)OC(N)=C(C#N)C2Cc1ccccc1 (centres undefined)	25
CC1(C)CC(=O)C2=C(C1)OC(N)=C(C#N)C2c1ccccc1 (centres undefined)	24.7
Cc1cc2oc(=O)cc(CN3CCc4ccccc43)c2cc1Cl	-0.24

SMILES	inhibition [%]
COc1ccc(CCn2c(N)cc(=O)[nH]c2=S)cc1OC	10.4
CCOc1ccc(CCNC(=O)CCn2nc(C)c3c(C)n(-c4ccccc4)nc3c2=O)cc1	-11.8
O=C(OCc1cnc(Cl)s1)c1ccccc1Cl	56.8
O=C(OCc1cncs1)c1ccccc1Cl	32.7
CCOC(=O)CSc1nnc(CNC(=O)c2cccs2)n1-c1cccc(C)c1	33
C[C@@H]1CCCCCCCCC(=O)OCCN(C(=O)OC(C)(C)C)[C@H](C)CCCCCCCCC(=O)OCCN(C(=O)OC(C)(C)C)[C@H](C)CCCCCCCCC(=O)OCCN(C(=O)OC(C)(C)C)[C@H](C)CCCCCCCCC(=O)OCCN1C(=O)OC(C)(C)C	-3.81
O=[N+]([O-])c1cccc(-c2nnc(SCc3cccnc3)o2)c1	43.9
O=[N+]([O-])c1ccc(CSc2nnc(-c3cnccn3)o2)cc1	66.9
Clc1ccc(CSc2nnc(-c3cccnc3)o2)cc1	47.9
Brc1ccc(CSc2nnc(-c3cccnc3)o2)cc1	-15.4
Cc1cc(C(=O)Nc2ccccc2C)on1	-6.92
CCCC(=O)Nc1ccc(C(=O)/C=C/c2ccc(SC)cc2)cc1	42.6
COc1cc2c(cc1OC)C(c1cc3cccc(C)c3[nH]c1=O)N(C(=O)c1ccco1)CC2 (centres undefined)	30.4
COc1ccc(NC(=S)NCc2ccc(F)cc2)c(OC)c1	14.9
CC1CCN(C(=O)CN(CCc2ccccc2)S(C)(=O)=O)CC1	-0.19
O=C(O)CCCN1C(=O)/C(=C/c2ccncc2)SC1=S	65
O=C(O)CCN1C(=O)/C(=C\c2ccncc2)SC1=S	38.8
Cn1c(CNC(=O)CNS(=O)(=O)c2ccccc2)cc(=O)n(C)c1=O	-2.98
CCCCn1c(N)c(N(CC)C(=O)CCc2ccccc2)c(=O)[nH]c1=O	9.68
O=C(c1cccc2ccccc12)N1CCCCC1	-8.51
O=C(c1cccc(F)c1F)N1CCCC1	-8.96
CCOP(=O)(OCC)C(NC(=O)C(F)(F)F)c1ccccc1 (centres undefined)	3.99

SMILES	inhibition [%]
COc1ccc(S(=O)(=O)CCC(=O)NCCc2cccc(C)c2)cc1	-8.54
CCOc1ccc(C(=O)CC(=O)C(=O)NCCc2ccc(OC)c(OC)c2)cc1	31.3
Cc1nc2cc(NS(=O)(=O)c3ccccc3F)ccc2s1	3.43
COc1ccccc1Oc1cc(-n2nc(C)cc2C)ncn1	30
CCOC(=O)c1cnc(Nc2nc3ccccc3o2)nc1CSc1ncccn1	1.64
CCOC(=O)c1cnc(Nc2nc3ccccc3o2)nc1CSC(=S)N(CC)CC	28.1
CCn1ncc(C(=O)Nc2ccc(F)cc2)c1C	-7.3
O=C(CCn1c(=S)[nH]c2ccccc2c1=O)Nc1cccc(Cl)c1	-2.2
COc1ccccc1OCC(O)Cn1c(=N)n(Cc2ccccc2)c2ccccc21 (centres undefined)	45
N=c1n(Cc2ccccc2)c2ccccc2n1CC(O)COc1ccccc1 (centres undefined)	70.8
CC(=O)Nc1ccc(OCC(O)Cn2nc(C)c(C(C)=O)c2C)cc1 (centres undefined)	-9.63
COc1ccc(C(=O)C2CCCN(C(=O)c3c4c(nn3C)CCCC4)C2)cc1F (centres undefined)	-19.7
Cc1ccc(C(=O)Nc2ccc3c(c2)CCC3)o1	79.8
COC(=O)c1ccc(NC(=O)C2C3C=CC(O3)C2C(=O)O)cc1 (centres undefined)	5.13
COC(=O)Cc1ccc(NC(=O)c2ccc(Br)o2)cc1	72.6
CCOC(=O)c1ccc(NC(=O)C2C3C=CC(O3)C2C(=O)O)cc1 (centres undefined)	20.5
O=C(Nc1ccc2c(c1)Cc1ccccc1-2)c1ccc(Br)o1	53.9
CCN(CC)c1ccc(NC(=O)c2ccc(Br)o2)cc1	52.8
CC(NC(=O)CCSCCC(=O)NC(C)c1ccccc1)c1ccccc1 (centres undefined)	21.4
Cc1cc(C(=O)N2CCN(c3ccc(F)cc3)CC2)on1	53.3
COc1ccc(C2=NS(=O)(=O)N(C)C(C(=O)Nc3ccc(OC)c(OC)c3)=C2)cc1	17.6
NC(=O)CC(NC(=O)c1ccc(Br)cc1)c1ccc(NC2CCCCCC2)c([N+](=O)[O-])c1 (centres undefined)	7.44

SMILES	inhibition [%]
CC1(C)CC(=O)c2cc(C(=O)O)c(=O)n(-c3ccccc3)c2C1	15.2
CC1(C)CC(=O)c2cc(C(=O)Nn3cnnc3)c(=O)n(-c3ccccc3)c2C1	9
COc1ccccc1CCC(=O)OCC(=O)NCc1ccc(OC)c(OC)c1	-1.1
COc1ccccc1C1NC(=O)CCC1[N+](=O)[O-] (centres undefined)	3.51
O=C(O)c1cccc(Nc2ccc([N+](=O)[O-])c3nonc23)c1	16.5
O=[N+]([O-])c1c(Nc2ccccc2O)ccc2nonc12	61.7
O=C(O)c1ccc(Nc2ccc([N+](=O)[O-])c3nonc23)cc1	25.2
O=C(O)c1ccccc1Nc1ccc([N+](=O)[O-])c2nonc12	8.28
CCOc1ccc(Nc2ccc3nonc3c2[N+](=O)[O-])cc1	-4.04
NS(=O)(=O)c1ccc(Nc2ccc([N+](=O)[O-])c3nonc23)cc1	66.5
COc1ccccc1N1C(=S)N=C(Nc2c(C)cccc2C)C12CCCC2	15.9
CC(C)(C)NC(=O)C1CCCN(S(=O)(=O)c2ccc(-n3cnnn3)cc2)C1 (centres undefined)	17
COC(=O)CNC(=O)CSc1nnc2cc(C)c3ccccc3n12	-0.34
CC(/C=C/C1[C@H](C)C[C@H](O[C@@H]2O[C@H](CO)[C@@H](O)[C@H](O)[C@H]2O)CC1(C)C)O[C@H]1O[C@H](CO)[C@@H](O)[C@H](O)[C@H]1O (some centres undefined)	-10.5
Cc1ccc2c(-c3ccc([N+](=O)[O-])cc3)cc(=O)[nH]c2c1	-4.88
Cc1cccn2c(=O)c(C=Nc3ccccc3)c(NCc3ccco3)nc12	56.2
Cc1ccc2nc(NCc3ccco3)c(C=NCc3ccco3)c(=O)n2c1	0.74
O=C(CN1CCN(S(=O)(=O)c2ccccc2)CC1)NC(=O)NCc1ccco1	1.38
O=C(O)c1ccccc1NCc1ccncc1	4.81
C[C@]12CCC(=O)C=C1CCC1C2CC[C@@]2(C)C1CC[C@]2(C)O (some centres undefined)	11.1
CCCCOC(=O)c1cc(-c2ccc(/C=N/n3cnnc3)o2)ccc1Cl	75.6
CCOC(=O)c1cc(-c2ccc(/C=N\n3cnnc3)o2)ccc1Cl	10

SMILES	inhibition [%]
CCCCOC(=O)c1ccc(-c2ccc(/C=N/NC(=S)NCC)o2)cc1	73.2
O=Cc1ccc(-c2ccc(C(=O)O)cc2)o1	-8.13
CC(=O)C1=C(O)C(=O)N(CCC(=O)O)C1c1cccc(F)c1 (centres undefined)	-0.65
CCCC(=O)NNc1c2ccccc2nc2ccccc12	74.5
O=C(NNc1c2ccccc2nc2ccccc12)c1ccc(O)cc1	42
CCOc1ccc(S(=O)(=O)Nc2ccc(C(=O)NCCCN3CCOCC3)cc2)cc1	-11.7
CCC(C)C(NC(=O)C1CCC(C)CC1)C(=O)NCc1ccco1 (centres undefined)	-7.14
C/C(=N/NC(=O)CNC(=O)c1ccccn1)c1ccc([N+](=O)[O-])cc1	-2.72
C/C(=N\NC(=O)C(c1ccccc1)c1ccccc1)c1ccccn1	78.2
O=S(=O)(c1ccc2nc(-c3ccccc3)[nH]c2c1)N1CCN(c2ccc(Cl)cc2)CC1	-14.5
C/C(=N\Nc1ncc(Cl)cc1Cl)c1ccc(OC(F)F)cc1	66.3
COc1ccc(/C(C)=N/Nc2ccccc2Cl)c(O)c1	9.47
COc1ccc([N+](=O)[O-])cc1NC(=O)c1cn(-c2ccc(Cl)cc2)c(=O)c2ccccc12	-16.7
N#CC1=C(N)Oc2nc[nH]c(=O)c2C1c1cccs1 (centres undefined)	-24.7
Cc1cc(C)n2nc(N)c(N=Nc3ccc(Cl)cc3)c2n1	74.1
Cc1cc(C)n2nc(N)c(N=Nc3cccc(Cl)c3)c2n1	79.2
O=C1N/C(=N/c2ccccn2)SC1Cc1ccccc1 (centres undefined)	61.6
Cc1ccc(CC2S/C(=N/c3ccccn3)NC2=O)cc1 (centres undefined)	21.2
Cn1ccnc1SCC(=O)Nc1cccc(O)c1	1.05
CC/C(=N/Nc1ccccc1Cl)c1cnnc(-c2ccccc2)n1	5.04
COCCNC(=O)Cn1cc(C(=O)c2ccccc2F)c2ccccc21	6.99
